Source: PubChem
Methyltransferases: Primary Screen for Target Class Profiling of Small Molecule Inhibitors of Methyltransferases; purified enzyme, MTase-Glo SAH luminescence; stronger effect = lower value; calls only at 40 µM; 3.9% of 25,000 active; AID 1745853, 2022; call rule not given here
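Each enzyme was assayed with SAM and its substrate. SAH formation detected by MTase-Glo luminescence; single-point 40 uM screen[…].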
Calls only; n = inactive; + = active, no number; ! = a repeat was not active. Many of the other results were omitted from the sample, so hits are more common in it than they were.

SMILES	Methyltransferases
COc1ccc(C2c3cccn3-c3ccccc3CN2C(=O)Nc2ccc(F)cc2F)cc1 (stereo not drawn)	n
COc1cccc(NC(=O)N2Cc3ccccc3-n3cccc3C2c2cccc(Cl)c2)c1 (stereo not drawn)	n
CCOC(=O)CNC(=O)N1Cc2ccccc2-n2cccc2C1c1ccc(C(C)C)cc1 (stereo not drawn)	n
Cc1ccc(C2c3cccn3-c3ccccc3CN2C(=O)Nc2ccc(Br)cc2)cc1 (stereo not drawn)	n
CCc1ccc(C2c3cccn3-c3ccccc3CN2C(=O)Nc2ccccc2C(=O)OC)cc1 (stereo not drawn)	n
COc1ccc(C)cc1NC(=O)N1Cc2ccccc2-n2cccc2C1c1ccc(N(C)C)cc1 (stereo not drawn)	n
CCOC(=O)CNC(=O)N1Cc2ccccc2-n2cccc2C1c1ccc(Cl)cc1 (stereo not drawn)	n
COCCCNC(=O)N1Cc2ccccc2-n2cccc2C1c1cccs1 (stereo not drawn)	n
CCOc1ccccc1NC(=O)N1Cc2ccccc2-n2cccc2C1c1ccc(Cl)cc1 (stereo not drawn)	n
CC1CCCC(O)CCC/C=C/c2cc(O)cc(O)c2C(=O)O1 (stereo not drawn)	n
COCCCNC(=O)N1Cc2ccccc2-n2cccc2C1c1ccc(SC)cc1 (stereo not drawn)	n
Cc1ccc(C2c3cccn3-c3ccccc3CN2C(=O)Nc2cccc(C)c2C)cc1 (stereo not drawn)	n
O=C(NCCc1ccccc1)N1Cc2ccccc2-n2cccc2C1c1cccs1 (stereo not drawn)	n
Cc1ccc(Cl)cc1NC(=O)N1Cc2ccccc2-n2cccc2C1C(C)C (stereo not drawn)	n
CSc1ccc(C2c3cccn3-c3ccccc3CN2C(=O)Nc2cccc(C(F)(F)F)c2)cc1 (stereo not drawn)	n
CCc1ccc(C2c3cccn3-c3ccccc3CN2C(=O)Nc2cc(OC)ccc2OC)cc1 (stereo not drawn)	n
COc1ccc2c(c[n+](C)c3c4cc5c(cc4ccc23)OCO5)c1OC	+
COc1ccc(C2c3cccn3-c3ccccc3CN2C(=O)Nc2ccc(F)c(Cl)c2)cc1OC (stereo not drawn)	n
CCOC(=O)c1cccc(NC(=O)N2Cc3ccccc3-n3cccc3C2c2ccccc2C)c1 (stereo not drawn)	n
CCOc1ccc(C2c3cccn3-c3ccccc3CN2C(=O)Nc2ccc(C)c(C)c2)cc1 (stereo not drawn)	n
CC1Oc2cc3c(-c4c(O)cc(O)c5c(O)c6c(cc45)OC(C)C(C)C6=O)c(O)cc(O)c3c(O)c2C(=O)C1C (stereo not drawn)	+
CCOc1ccc(C2c3cccn3-c3ccccc3CN2C(=O)Nc2ccc(C)cc2Cl)cc1 (stereo not drawn)	n
COc1ccc(C2c3cccn3-c3ccccc3CN2C(=O)NCc2cccc(OC)c2)cc1 (stereo not drawn)	n
CC1CCCC(=O)CCC/C=C/c2cc(O)cc(O)c2C(=O)O1 (stereo not drawn)	+
CCOC(=O)c1cccc(NC(=O)N2Cc3ccccc3-n3cccc3C2CC)c1 (stereo not drawn)	n
SMILES	Methyltransferases
CC[C@@H](CO)NC(=O)[C@@H]1C=C2c3cccc4[nH]cc(c34)C[C@H]2N(C)C1	+
O=C(Nc1ccccc1F)N1Cc2ccccc2-n2cccc2C1c1ccc(F)cc1 (stereo not drawn)	n
CCCN1CCc2cccc3c2[C@H]1Cc1ccc(O)c(O)c1-3	+
COC(=O)c1cccc(NC(=O)N2Cc3ccccc3-n3cccc3C2c2ccccc2Cl)c1 (stereo not drawn)	n
CCOc1ccc(C2c3cccn3-c3ccccc3CN2C(=O)Nc2ccc(C)cc2)cc1 (stereo not drawn)	n
COc1ccccc1NC(=O)N1Cc2ccccc2-n2cccc2C1c1cccs1 (stereo not drawn)	n
[Cl-].[Cl][Pt].[NH2-].[NH2-].c1ccncc1	+
CCOC(=O)c1cccc(NC(=O)N2Cc3ccccc3-n3cccc3C2c2ccc(SC)cc2)c1 (stereo not drawn)	n
CNc1ccc2oc(C[C@H]3O[C@@]4(CC[C@H]3C)O[C@H]([C@H](C)C(=O)c3ccc[nH]3)[C@H](C)C[C@H]4C)nc2c1C(=O)O	+
CCC1CN2CCc3cc(OC)c(OC)cc3C2CC1CC1=NCCc2cc(O)c(OC)cc21 (stereo not drawn)	+
COc1ccc(C2c3cccn3-c3ccccc3CN2C(=O)Nc2cc(C)ccc2C)cc1OC (stereo not drawn)	n
CCOc1ccc(C2c3cccn3-c3ccccc3CN2C(=O)Nc2cc(Cl)ccc2C)cc1 (stereo not drawn)	n
O=C(Nc1ccccc1C(F)(F)F)N1Cc2ccccc2-n2cccc2C1c1cccs1 (stereo not drawn)	n
CCOC(=O)c1ccc(NC(=O)N2Cc3ccccc3-n3cccc3C2c2cc(F)cc(F)c2)cc1 (stereo not drawn)	n
CCOC(=O)c1ccc(NC(=O)N2Cc3ccccc3-n3cccc3C2c2ccccc2Cl)cc1 (stereo not drawn)	n
CCOc1ccc(C2c3cccn3-c3ccccc3CN2C(=O)Nc2cc(OC)ccc2OC)cc1 (stereo not drawn)	n
N#C/C(=C/c1ccc(O)c(O)c1)C(N)=S	+!
Cc1cc(C)cc(NC(=O)N2Cc3ccccc3-n3cccc3C2c2ccc(N(C)C)cc2)c1 (stereo not drawn)	n
COc1ccc(C2c3cccn3-c3ccccc3CN2C(=O)Nc2ccc(C)cc2)cc1OC (stereo not drawn)	n
COc1ccc(NC(=O)N2Cc3ccccc3-n3cccc3C2c2ccc(OC)cc2)cc1 (stereo not drawn)	n
CCc1ccc(C2c3cccn3-c3ccccc3CN2C(=O)Nc2ccccc2CC)cc1 (stereo not drawn)	n
CC[C@@H](CO)NC(=O)[C@@H]1C=C2c3cccc4c3c(cn4C)C[C@H]2N(C)C1	+
CCOC(=O)c1ccc(NC(=O)N2Cc3ccccc3-n3cccc3C2C)cc1 (stereo not drawn)	n
COc1cc(OC)c(NC(=O)N2Cc3ccccc3-n3cccc3C2c2ccccc2)cc1Cl (stereo not drawn)	n
CCOc1ccc(NC(=O)N2Cc3ccccc3-n3cccc3C2c2ccccc2)cc1 (stereo not drawn)	n
SMILES	Methyltransferases
O=C(NCc1ccc(F)cc1)N1Cc2ccccc2-n2cccc2C1c1cccc(Cl)c1 (stereo not drawn)	n
Cc1cccc(NC(=O)N2Cc3ccccc3-n3cccc3C2c2ccc(Cl)cc2)c1 (stereo not drawn)	n
CCc1ccc(NC(=O)N2Cc3ccccc3-n3cccc3C2c2ccccc2)cc1 (stereo not drawn)	n
CC(=O)C1=C(O)[C@@H]2[C@H]3c4c[nH]c5cccc(c45)C[C@H]3C(C)(C)N2C1=O	+
Cc1nnc2n1-c1sc(CCc3ccc(CC(C)C)cc3)cc1C(c1ccccc1Cl)=NC2C (stereo not drawn)	+
CCCN1CCO[C@@H]2c3cc(O)ccc3OC[C@H]21	n
COC1CCCC(C)OC(=O)Cc2cc(O)cc(O)c2C(=O)C1 (stereo not drawn)	n
Oc1ccc2c(c1)C13CCCC[C@H]1[C@@H](C2)N(CC1CCC1)CC3	+
COc1ccc(NC(=O)N2Cc3ccccc3-n3cccc3C2c2ccc(F)cc2)c(OC)c1 (stereo not drawn)	n
